# Source: PubChem
# Algae TAG accum: inducers of triacylglycerol accumulation in Chlamydomonas reinhardtii algae; Chlamydomonas reinhardtii TAG, Nile Red fluorescence, 72 h; calls only at 10 µM (by protocol); hit rate 0.84% among 44,000; AID 1159537; call rule not given here;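 note: hits raise Nile Red signal meaning more stored TAG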
# Starred values were filed as active, the others as inactive; i = inactive; + = active, no number. Many of the other results were omitted from the sample, so hits are more common in it than they were.
SMILES,Algae TAG accum
COc1ccc(CN2CCN(Cc3ccc4c(c3)OCO4)CC2)c(OC)c1,i
O=C1C(=O)N(Cc2ccc(F)cc2)c2ccc(Br)cc21,i
CC(Oc1ccc(Cl)cc1Cl)C(=O)NCc1ccc(F)cc1 (stereo not drawn),i
O=C(Nc1ccccc1O)c1ccc([N+](=O)[O-])cc1,i
Cc1ccc(OCCNC(C)c2ccccc2)c(C)c1 (stereo not drawn),i
N#Cc1c(NC(=O)CSc2nnc3c(n2)[nH]c2ccccc23)sc2c1CCCC2,i
CCc1ccccc1NC(=O)CCCc1ccccc1,i
Cc1cc(Cl)c(OCCOCCn2ccnc2)c(Br)c1,i
O=C(CCC1CCCCC1)NCc1ccc2c(c1)OCO2,i
O=C(CSc1nc2ccccc2o1)N1CCc2ccccc2C1,i
CCOc1cc(C(=O)Nc2ccc([N+](=O)[O-])cc2Cl)cc(OCC)c1OCC,i
COc1ccc(CN2CCN(Cc3ccccc3)CC2)c(OC)c1OC,+
COc1cccc(CN2CCN(Cc3cc(OC)c(OC)c(OC)c3)CC2)c1OC,i
COc1cc(CN2CCN(c3ccc(C(C)=O)cc3)CC2)c([N+](=O)[O-])cc1OC,i
C1=CC2CC1CC2CN1CCN(Cc2ccccc2)CC1 (stereo not drawn),+
COc1ccc(OC)c(NC(=O)CSc2nc3ccccc3o2)c1,i
Cc1c(Cl)cccc1NC(=O)c1ccc(-c2ccccc2[N+](=O)[O-])o1,i
Clc1ccc(SCCN2CCOCC2)cc1,i
C(#CC1CC1)CN1CCOCC1,i
O=C1C(=O)N(CCN2CCOCC2)C(c2cccc(Br)c2)C1=C(O)c1ccccc1 (stereo not drawn),i
O=C(Nc1scc(-c2cccs2)c1C(=O)O)c1cccs1,i
Cc1ccc(S(=O)(=O)Nc2cc(Cl)c(O)c(Cl)c2Cl)cc1,i
CCN(CC)CC(O)COc1ccc(-c2ccc(OCC(O)CN(CC)CC)cc2)cc1 (stereo not drawn),i
Cc1onc(-c2ccccc2)c1C(=O)Nc1ccccc1F,i
Cc1cc(Oc2ccc([N+](=O)[O-])cc2)nc(NCc2ccccc2)n1,i
SMILES,Algae TAG accum
COc1cccc(OCCOc2ccccc2Cl)c1,i
Cc1cc(C)nc(NC(N)=NCc2ccco2)n1,i
Fc1ccccc1-c1nc(N2CCOCC2)c2ccccc2n1,i
Cc1ccsc1/C=C(\C#N)c1nc(-c2ccc([N+](=O)[O-])cc2)cs1,+
O=S(=O)(Nc1ccc(O)c(Cl)c1)c1cc(Cl)ccc1Cl,i
COC(=O)N1c2ccc(F)cc2CCC1C (stereo not drawn),i
Cc1ccc(S(=O)(=O)N2CCC(N3CCCCC3)CC2)cc1,i
Cc1ccc(S(=O)(=O)N(CC(=O)NCc2ccco2)Cc2c(F)cccc2Cl)cc1,i
CC(C)(Oc1ccc(Cl)cc1)C(=O)Nc1ccc(Br)cc1F,+
Cc1cc(C)c(NC(=O)C(=O)NC(C)C)c(C)c1,i
COc1ccc(C)cc1NC(=O)COc1ccc([N+](=O)[O-])cc1,i
CCOC(=O)NCc1ccc(Cl)cc1,i
Cc1cc(OCC(O)CN2CCN(CCO)CC2)ccc1C(C)C (stereo not drawn),+
Cc1ccccc1OCCOCCN1CCN(C)CC1,i
C=CCn1c(SCC(=O)c2ccc(OC)cc2)nnc1-c1cccs1,i
CC(C(=O)NCc1cccnc1)N(c1ccccc1)S(C)(=O)=O (stereo not drawn),i
Cc1ccc(NS(=O)(=O)c2ccc([N+](=O)[O-])cc2)cc1,i
COc1ccc(C(=O)O)cc1S(=O)(=O)N1CCOCC1,i
Cc1ccccc1OCC(=O)Nc1ccccc1[N+](=O)[O-],i
CC(C)(Oc1ccc(Cl)cc1)C(=O)N1CCN(c2ccccn2)CC1,i
Nn1c(SCC(=O)Nc2ccccc2F)nnc1-c1ccc(Cl)cc1Cl,i
CNC(=O)COc1ccc(Nc2nnc(-c3ccc(C)cc3)c3ccccc23)cc1,i
Clc1ccc(OCCn2ccnc2)c(Cl)c1,i
COc1cc(CNC(=O)c2ccccc2SCc2ccccc2)cc(OC)c1OC,i
CN(CCc1ccccn1)C(=O)c1ccco1,i
SMILES,Algae TAG accum
C=CCc1ccccc1OCC(O)CN(C)C1CCCCC1 (stereo not drawn),+
Cc1ccccc1NCC(=O)c1ccc([N+](=O)[O-])cc1,i
Clc1ccc(OCCn2ccnc2)c(Br)c1,i
OCCN1CCN(C2CCN(CC3CC4C=CC3C4)CC2)CC1 (stereo not drawn),i
COc1cc(Cl)c(S(=O)(=O)NCCCN2CCOCC2)cc1Cl,+
CCN(CC)c1ccc(CN2CCN(C)CC2)cc1,i
COc1ccc(-c2cc(C(=O)Nc3ccccc3[N+](=O)[O-])c3ccccc3n2)cc1OC,i
Cc1ccc2nc(SCC(=O)Nc3ccc(C)c(C)c3)[nH]c2c1,i
Cc1ccc(OCC(=O)N2CCCC2)c(C)c1,i
COc1cccc(C(=O)Nc2ccc3oc(-c4ccncc4)nc3c2)c1,+
COc1ncnc(OCCO)c1[N+](=O)[O-],i
C=C(C)CN(CC)C(=O)C1CCN(Cc2cccnc2)CC1,i
CN(C)S(=O)(=O)c1ccc(C(=O)NC2CCCCCCC2)cc1,i
CN1CCCN(Cc2ccc([N+](=O)[O-])o2)CC1,+
CC(C)(C)N(Cc1ccccc1)C(=O)c1ccco1,i
Cc1sc2ncnc(N3CCN(c4ccccc4)CC3)c2c1C,i
COc1ccccc1N1CCN(C2CCN(Cc3cccc(F)c3)CC2)CC1,+
O=S(=O)(c1ccc(F)cc1)N1CCN(C2CCCCC2)CC1,+
O=[N+]([O-])c1ccc(CN2CCc3ccccc3C2)cc1,+
O=[N+]([O-])c1cccc(Cl)c1N1CCN(S(=O)(=O)c2ccc(Br)cc2)CC1,i
COc1ccc(N2C(=O)CC(N3CCC(C(O)(c4ccccc4)c4ccccc4)CC3)C2=O)cc1 (stereo not drawn),i
Cc1ccc2nc(NC(=O)NC3CCCCC3)sc2c1,i
C=CCc1ccccc1OCCCCN1CCOCC1,i
CC(C)c1ccc(CN2CCOCC2)cc1,+
CC1CN(CC(O)COc2ccc(Cl)cc2Cl)CC(C)O1 (stereo not drawn),i
SMILES,Algae TAG accum
Cc1cc(Cl)c(OCCn2ccnc2)c(Br)c1,+
CCN(Cc1ccccc1)C(=O)C1CCN(CCCc2ccccc2)CC1,+
CN(C)CCN(C)CC(c1ccccc1)c1ccccc1,i
O=C(Nc1nnc(SCc2ccc(F)cc2)s1)Nc1ccccc1F,i
CC(C)c1ccc(NS(=O)(=O)c2cccs2)cc1,i
O=C(NCCc1ccc(Cl)cc1)C(=O)Nc1nccs1,+
NC(=O)C1CCN(C(=O)COc2ccccc2Cl)CC1,i
C=CCc1cc(OC)ccc1OCCCCn1ccnc1,i
Cc1cc(Br)ccc1OCCCCN1CCCC1,+
O=C(Nc1ccc(I)cc1)C1CCN(C(=O)c2cccs2)CC1,i
Cc1ccc(C(C)C)cc1OCCOCCN1CCOCC1,+
C1CCN(C2CCN(C3C4CC5CC(C4)CC3C5)CC2)CC1 (stereo not drawn),i
Cc1ccc(S(=O)(=O)n2nnc3ccccc32)cc1,i
COc1ccc(Cl)cc1NC(=O)C(C)(C)Oc1ccc(Cl)cc1,i
C1CCCN(C2CCN(C3CC4CCC3C4)CC2)CC1 (stereo not drawn),i
C=CCc1cc(C)ccc1OCCOCCN1CCOCC1,i
CCOc1ccc(CN2CCN(c3ccc([N+](=O)[O-])cc3)CC2)cc1,+
CCOc1cc(OCC)cc(C(=O)Nc2cccc([N+](=O)[O-])c2)c1,i
Cc1c(NC(=O)c2ccccc2-c2ccccc2C(=O)O)c(=O)n(-c2ccccc2)n1C,i
CS(=O)(=O)N(CC(=O)Nc1ccccc1C(=O)NCc1ccccc1)c1ccccc1F,i
